Source: PubChem BioAssay (NCI)
This is part of a sample that, as a whole, favours compounds with a hit. Of some 83,000 tested, about 20% had one in any assay.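 Cells were grown in 96-well plates and exposed to the test compound at a single concentration for 48 hours; results are reported as percent growth, with values below 10 considered active.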 Values without a mark were called inactive. The source made the active and inactive calls.

Experiments:
Experiment in all cases: NCI-60 one-dose screen, 48 h (100 = growth as untreated, 0 = no growth, -100 = all killed)
Conditions in all cases: 10 µM unless noted
HCT-15 colon = test system: HCT-15 colon
HT29 colon = test system: HT29 colon
SNB-75 CNS = test system: SNB-75 CNS
SNB-19 CNS = test system: SNB-19 CNS
U251 CNS = test system: U251 CNS
PC-3 prostate = test system: PC-3 prostate
SK-MEL-5 melanoma = test system: SK-MEL-5 melanoma
UACC-62 melanoma = test system: UACC-62 melanoma
LOX IMVI melanoma = test system: LOX IMVI melanoma
SK-MEL-28 melanoma = test system: SK-MEL-28 melanoma
SK-MEL-2 melanoma = test system: SK-MEL-2 melanoma
EKVX NSCLC = test system: EKVX NSCLC
SN12C renal = test system: SN12C renal
UO-31 renal = test system: UO-31 renal
TK-10 renal = test system: TK-10 renal
ACHN renal = test system: ACHN renal
CAKI-1 renal = test system: CAKI-1 renal
A498 renal = test system: A498 renal
CCRF-CEM leukemia = test system: CCRF-CEM leukemia
MOLT-4 leukemia = test system: MOLT-4 leukemia

Row | Structure (SMILES) | growth (HCT-15 colon) | growth (HT29 colon) | growth (SNB-75 CNS) | growth (SNB-19 CNS) | growth (U251 CNS) | growth (PC-3 prostate) | growth (SK-MEL-5 melanoma) | growth (UACC-62 melanoma) | growth (LOX IMVI melanoma) | growth (SK-MEL-28 melanoma) | growth (SK-MEL-2 melanoma) | growth (EKVX NSCLC) | growth (SN12C renal) | growth (UO-31 renal) | growth (TK-10 renal) | growth (ACHN renal) | growth (CAKI-1 renal) | growth (A498 renal) | growth (CCRF-CEM leukemia) | growth (MOLT-4 leukemia)
1 | CCCCCCCCCCCCCCCCCCOc1ccccc1CC(=O)OCC[N+]1(C)CCCC1 | 68.1% | 12.4% | 7.26% (active) | 31.1% | 7.62% (active) | 21.8% | 1.15% (active) | 23.3% | -94.4% (active) | 49.7% | 65.6% | 53.8% | 12.7% | 62.8% | 45.2% | 78.9% | 30.9% | 60.7% | 19.8% | 18.1%
2 | C=C(C)[C@@H]1CC[C@]2(C)[C@H](CC=C3[C@@H]4[C@H](C)[C@@H](C)CC[C@]4(CO)CC[C@]32C)[C@@]1(C)CCCN | -39.1% (active) | -44.5% (active) | 18.5% | 72.3% | -74.3% (active) | 11% | 67.1% | 79.4% | -99% (active) | -35.3% (active) | -24.7% (active) | 74.1% | -4.38% (active) | 34.1% | -68.3% (active) | 63.4% | 22.4% | 72.5% | 0.722% (active) | -10.6% (active)
3 | O=C(Cc1ccccc1)Nc1nc(O)c(/C=C2\C(=O)C=Cc3ccccc32)s1 | 100% | 111% | 95.5% | 92.3% | 101% | 92.4% | 103% | 94.6% | 97.6% | 114% | 110% | 95.6% | 101% | 78.2% | 150% | 101% | 85.3% | 66.8% | 114% | 101%
4 | O=C1C(Cl)=C(Nc2ccc(O)cc2)C(=O)N1Cc1ccc(Cl)cc1 | 19.7% | 11% | 59% | 69.5% | 47.1% | 45.9% | 50.7% | 65.3% | 57.7% | 61.6% | 66.2% | 79% | 64.9% | 52.2% | 63.2% | 71.4% | 74% | 75.4% | 4.97% (active) | 16.9%
5 | COc1cc(N2C(=O)[C@H](O)C2c2ccc(SC)cc2)cc(OC)c1OC (stereo not given in full) | 12.8% | -14.5% (active) | 83.8% | 35.9% | 14.4% | 22.4% | -13.8% (active) | 33.8% | 25.5% | 67.1% | 16.6% | 36.7% | 28.7% | 43.5% | 40.7% | 31.8% | 23.6% | -1.79% (active) | 3.99% (active) | 4.67% (active)
6 | CN(CCOc1ccc(C#N)cc1)CCOc1ccc(C#N)cc1 | 85.8% | 88.7% | 83.4% | 44.5% | 78% | 71.7% | 6.74% (active) | 73.4% | 84.9% | 94.9% | 66.9% | 80.3% | 81.6% | 63% | 94.3% | 83.6% | 99.7% | 12.7% | -84.4% (active) | 94.4%
7 | CCSc1nc(NC)c2cc(-c3ccc(C(F)(F)F)cc3)ccc2n1 | 95.5% | 98.9% | 99.4% | 97% | 103% | 94.9% | 97.9% | 92.9% | 106% | 95% | 98.2% | 96.6% | 95.1% | 92.2% | 121% | 97.6% | 96.3% | 112% | 95.6% | 93.4%
8 | Cc1ccc(-c2nc3nc(-c4ccccc4)nc(N4CCNCC4)c3o2)cc1 | -77% (active) | -74.4% (active) | -90.7% (active) | -80.6% (active) | -90.2% (active) | -81.6% (active) | -95.8% (active) | -87.8% (active) | -78.6% (active) | -90.1% (active) | -92.7% (active) | -65.5% (active) | -78.3% (active) | -91.8% (active) | -96.5% (active) | -97.2% (active) | -99% (active) | -88.7% (active) | -69.3% (active) | -69.2% (active)
9 | O=C(NCc1ccccc1)Nc1ccccc1CNc1nc(Nc2ccc(OCCN3CCCC3)cc2)ncc1Cl | 56.6% | 68.4% | 82.4% | 94.3% | 45.5% | 94.5% | 95.2% | 98.6% | 88.8% | 105% | 108% | 99.2% | 101% | 71.7% | 110% | 92.3% | 106% | 77.2% | 20% | 74.1%
10 | CC1(C)CC[C@]2(C(=O)O)CC[C@]3(C)C(=CC[C@@H]4[C@@]5(C)C/C(=C/O)C(=O)C(C)(C)[C@@H]5CC[C@]43C)[C@@H]2C1 | 24.4% | 26.6% | 95.4% | 60.1% | 28.3% | 31.4% | 67.8% | 61.6% | 27.4% | 52.2% | 104% | 88.6% | 65.7% | 57.7% | 58.1% | 20% | 48.6% | 85.6% | 16.3% | 7.85% (active)
11 | CCOP(=O)(OCC)c1nc(-c2ccccc2)oc1NCc1cccnc1 | 107% | 111% | 92.9% | 97.5% | 107% | 101% | 103% | 106% | 103% | 113% | 111% | 104% | 103% | 89.7% | 101% | 103% | 97.3% | 102% | 108% | 101%
12 | O=C1CNC(c2ccccc2)C(c2ccccc2)N1 (stereo not given) | 104% | 85.2% | 75.8% | 100% | 97.5% | 81.6% | 104% | 96.6% | 92.1% | 171% | 94.7% | 102% | 99.8% | 109% | 103% | 98.5% | 81.2% | 74.7% | 69.9% | 104%
13 | O=C(Nc1cccc([N+](=O)[O-])c1)c1cc2ccccc2cc1O | 12.8% | 13.4% | 6.46% (active) | 25.8% | 6.12% (active) | 0.633% (active) | -53.6% (active) | 18.8% | 10% | 28.1% | 1.68% (active) | 3.68% (active) | 0.988% (active) | 4.6% (active) | 17.4% | 0.0296% (active) | -22.9% (active) | 1.58% (active) | -12.7% (active) | -44.6% (active)
14 | O=C(O)CNC1=C(Cl)C(=O)c2ccccc2C1=O | 100% | 103% | 86.5% | 96.5% | 91.1% | 77.7% | 112% | 93.6% | 84% | 113% | 100% | 98.6% | 92.7% | 58.9% | 110% | 91.2% | 76.7% | 102% | 91.4% | 100%
15 | O=[N+]([O-])C1C(c2ccccc2)C12c1ccccc1-c1ccccc12 (stereo not given) | 17.5% | -13.4% (active) | 29% | 43.3% | -15.2% (active) | 12.2% | -16.5% (active) | 17.8% | -44.4% (active) | 49.2% | -1.42% (active) | 77.9% | 23% | 28.3% | 23.2% | 29.6% | 34.6% | -12.8% (active) | -12.1% (active) | -17.1% (active)
